Rows were chosen to be rich in hits. Some 2.9% of all compounds tested hit in one or more screens of this group.
IP6K1 inhibitor: IP6K1 kinase inhibition | Q92551 | IP6K1 kinase, ADP-Glo luminescence, 2 h; active compounds read low | activity change, % (series mostly up to about 58 µM) | actives 0.81% (n = 140,000) | AID 1645851; in the data active means activity change below about -25%; further: on the % scale 0 is the no-effect control and ±100 the full control effect
Target sequence (Q92551 whole entry, looked up): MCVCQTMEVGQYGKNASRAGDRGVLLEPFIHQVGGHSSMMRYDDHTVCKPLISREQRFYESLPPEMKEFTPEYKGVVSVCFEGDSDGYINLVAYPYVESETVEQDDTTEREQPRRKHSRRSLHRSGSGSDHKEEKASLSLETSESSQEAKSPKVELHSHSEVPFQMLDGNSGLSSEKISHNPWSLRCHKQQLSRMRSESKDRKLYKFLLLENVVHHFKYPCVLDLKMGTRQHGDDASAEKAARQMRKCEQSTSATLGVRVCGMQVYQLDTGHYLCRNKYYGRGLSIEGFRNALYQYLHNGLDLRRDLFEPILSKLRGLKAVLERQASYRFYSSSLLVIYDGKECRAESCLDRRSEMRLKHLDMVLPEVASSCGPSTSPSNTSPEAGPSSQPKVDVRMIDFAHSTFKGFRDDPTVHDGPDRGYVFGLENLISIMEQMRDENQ
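ADP-Glo luminescence measures ADP made by human IP6K1 during a 2 h RT reaction with ATP/IP6 (mix at 1.3 mM/130 uM); top library doses 57.5 and 19.1 uM final.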
SNCA expr inhib: SNCA gene expression inhibition; Potency, µM (titrated, usually from 57.2 µM), for inactives: top-dose activity change, negative = inhibition, hits mostly inhibitors; actives 0.17% (n = 140,000); HEK-293 SNCA-luciferase knock-in, luminescence, 24 h;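 further: potency means the concentration at half of the fitted maximal effect; plate controls were DMSO cells for no effect and cell-free wells for full effect; nearly all actives have a fitted effect of over 45% in size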
KDM5B inh: blocks human KDM5B histone demethylase activity; KDM5B demethylase, FDH-coupled NADH fluorescence (FDH is formaldehyde dehydrogenase); Potency, µM (titrated, usually from 57.7 µM), hits mostly inhibitors; actives 2.6% (n = 220,000); further: potency means the concentration at half of the fitted maximal effect; 0% is about no effect; nearly all actives have a fitted effect of over 70% in size
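Here, H3K4me3 peptide (12.5 µM in substrate mix) is demethylated by KDM5BΔAP, 200 nM final, after 10 min compound exposure. Formaldehyde product is coupled through FDH (0.25 U/mL in mix) to NADH fluorescence; 30-min ΔRFU feeds dose-response curves.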
HEK293 viab: cell viability loss counter-screen. HEK-293-SNCA-luc viability, GF-AFC fluorescence, 24 h. Potency, µM (series often up to 57.1 µM), for the others: top-dose activity change, negative = cytotoxicity, usual class: cytotoxic. actives 0.12% (n = 150,000). AID 1671193;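 further: potency means the concentration at half of the fitted maximal effect; 0% = DMSO-treated cells and -100% = medium-only wells without cells; nearly all actives have a fitted effect of over 30% in size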
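HEK-293-SNCA-luc cells (1500/well) plated 24 h, then exposed 24 h to a dilution series; GF-AFC added 30 min at 37C, fluorescence 405/540 nm; normalised to medium-only and DMSO wells, Hill fit.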
* hit, by the source's call; i = inactive; ? = inconclusive; / = no result given; [ ] = remark or other dose. Unless noted, the call rests on the fitted dose curve; in most records, active means well fitted curve in the direction sought with a large enough effect; inconclusive means small, poorly fitted or top-dose-only effect, or another doubt; inactive means no such curve, though single readings can be large; an effect the other way counts as inactive or inconclusive.

SMILES	IP6K1 inhibitor	SNCA expr inhib	KDM5B inh	HEK293 viab
N#Cc1cccc(CN2CCC3(CC2)CN(c2ncccn2)CC3CO)c1 (centres undefined)	17.8	-6.0%	28.2µM*	-5.7%
Cc1cc(CNC(=O)c2cc(-c3ccncc3)cc3c2OCCN3C)no1	-12.5	11.7%[87.6 µM]	?	-10.2%[87.6 µM]
COc1ccc(-c2nn(-c3ccccc3C)c(OC(C)=O)c2-c2ccc(NC(C)=O)cc2)cc1OC	7.1	-20.7%	28.2µM*	-17.7%
O=c1c2nc(-c3ccc(O)c(F)c3)ccc2ncn1Cc1ccccn1	8.9	13.4%[87.6 µM]	?	-15.7%[87.6 µM]
CC(C)NC(=O)c1nc(C(C)(C)C)c2cnccn12	-9.9	-41.9%[87.6 µM]	126µM*	-7.2%[87.6 µM]
CC(=O)NC1(C)CCN(Cc2ccc(-c3ccc(N4CCOCC4)cc3)cc2)C1 (centres undefined)	-7.7	92.0%[87.6 µM]	28.2µM*	0.4%[87.6 µM]
CNCCN1C(=O)CC[C@H]2CN(C(=O)COc3cccnc3)CC[C@H]21	-0.6	4.5%	i	-3.4%
COc1ncccc1-c1cn(C)c(=O)n2cc(CNc3ccccc3)nc12	-20.6	48.8%[87.6 µM]	?	-3.6%[87.6 µM]
CCOc1ccccc1CN1CCC2(CCN([S+](=O)([O-])c3ccc(C)cc3)CC2)Oc2ccccc21	33.4	12.8%	?	?
COc1cccc(NC(=O)C2(C)CCCc3cnc(N(C)C)nc32)c1 (centres undefined)	5.4	?	39.8µM*	-15.4%[87.6 µM]
COc1nc(C)c(C(=O)N2CCC(c3[nH]ncc3-c3ccccc3)CC2)s1	-2.0	-21.2%	i	-9.3%
COc1ncc(-c2cc(C(=O)NCc3cnn(C)c3)c3c(c2)N(C)CCO3)cn1	-17.7	-3.9%[87.6 µM]	i	-0.8%[87.6 µM]
Cc1cc(C[C@@H]2COC[C@@H]2NC(=O)c2cnn3cc(CCO)cnc23)on1	-7.9	-11.6%	28.2µM*	3.1%
Cc1noc2c(-c3cccnc3NCC3CCOCC3)cc(-c3ccccc3)nc12	-4.2	-1.7%[87.6 µM]	31.6µM*	9.1%[87.6 µM]
Cn1c(=O)n(-c2ccc3c(c2)OCO3)c2nc(-c3ccc(Cl)cc3)nc(C(N)=O)c21	13.9	31.6µM*	?	1.0%
CN(CCc1ccccc1)CCN1CC2(CCN(c3ncccc3C#N)CC2)OC1=O	-12.0	-4.7%	31.6µM*	-3.8%
O=C(Cc1ccccc1)Nc1sc2c(c1C(=O)Nc1ccccc1Cl)CCCCC2	-1.5	-22.9%	i	3.0%
COc1ccc(-c2nc3c(c(=O)[nH]2)CCN(C(=O)COc2ccc(F)c(F)c2)C3)cc1	30.3	-14.2%	22.4µM*	3.3%
CC(C)c1ccc(-c2nc(-c3cccnn3)no2)c(=O)[nH]1	16.4	11.7%	22.4µM*	2.1%
O=[S+]([O-])(c1cccs1)N1CCCN(c2ccnc3ccnn23)CC1	1.1	-3.1%	/	-4.0%
NC(=O)C1CCCN(CCNc2cc(-c3ccccc3)nc3ccnn23)C1 (centres undefined)	14.4	-7.7%	31.6µM*	-0.6%
O=[S+]1([O-])NC2(CCN(CC3CCOCC3)CC2)COc2ccccc21	-1.6	-9.7%	79.4µM*	0.4%
Cc1cn2nc(C(=O)NCc3ccccn3)cc2c(=O)[nH]1	-11.0	26.2%	?	2.7%
CN(C)C[C@@H]1CN(c2ccccn2)C[C@H]1NC(=O)c1cccn1C	-4.0	15.9%	22.4µM*	5.3%
COc1cccc(NC(=O)NC[C@@H]2C=C(C)[C@H](CC(=O)N3CCN(c4ccccn4)CC3)C[C@H]2C(C)C)c1	4.8	?	31.6µM*	?
SMILES	IP6K1 inhibitor	SNCA expr inhib	KDM5B inh	HEK293 viab
COc1ccc(C[C@H](NC(=O)[C@@]2(O)C[C@@H](O)[C@H](O)[C@@H](NC(=O)c3ccc(F)c(Cl)c3)C2)C(N)=O)cc1	-5.6	5.0%	i	1.6%
Brc1ccc(-c2noc(C(c3ccccc3)c3ccccc3)n2)o1	/	/	i	/
CCCn1cc(-c2ccnc(NC3CCN(Cc4ccccn4)CC3)n2)c(C)n1	9.2	?	28.2µM*	-28.5%
O=C(NCC1CCCO1)N1CCc2c(nc3cc(-c4ccccc4Cl)[nH]n3c2=O)C1 (centres undefined)	25.2	-18.9%	20µM*	2.7%
CC1=NS(=O)(=O)N(Cc2ccccc2)C=C1C(=O)OCc1noc(C2CCCC2)n1	-3.7	-13.4%	i	-1.8%
CC(C)C[C@@H]1N[C@H](C(=O)N2CCN(C)CC2)Cc2c[nH]c3cccc1c23	4.1	6.0%[87.6 µM]	31.6µM*	8.2%[87.6 µM]
O=c1c2nc(-c3ccccc3)ccc2ncn1-c1ccccc1	1.7	133.9%[87.6 µM]	39.8µM*	3.3%[87.6 µM]
COc1ccc(CN2CC(COc3ccccc3)C3(C2)CN(c2ccccc2)C3)cc1O (centres undefined)	-5.3	?	31.6µM*	?
COCCNc1ncccc1-c1noc([C@@H]2CCCN2C2CCN(C(C)=O)CC2)n1	3.3	15.3%[87.6 µM]	35.5µM*	4.7%[87.6 µM]

Compound activity as filed in PubChem BioAssay.
